Most compounds without a hit are left out; they make up all but 3.9% or so of the library.
FH mod – Identification of activators of human fumarate hydratase by quantitative high-throughput screening | FH coupled MDH/diaphorase resazurin fluorescence, 15 min | Potency, µM (highest dose often 79.9 µM), for inactives: top-dose activity change, negative = inhibition, most hits filed as inhibitors | hit rate 0.22% among 54,000; note: potency is the fitted concentration of half-maximal effect; % is set by controls: 0 for no effect and ±100 for the full control effect; the screen sought activators but most active calls are inhibition curves; nearly all actives have a fitted effect of over 45% in size
GPR32 ag – qHTS for Agonists of Human Resolvin D1 Receptor DRV1; AID 1346428, 2018; CHO-K1 GPR32 beta-arrestin PathHunter luminescence, 90 min; zero percent set by DMSO-only wells; activation, % at 76.9 µM; hit rate 2.5% among 48,000;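 active = activation of at least 60% and not above a set upper limit, about 1 call in 100 departs from these limits; inconclusive = activation of 40% to 60%, or above that upper limit; inactive = activation under 40%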; note: 0% is about no effect
Target sequence (O75388 whole entry, looked up): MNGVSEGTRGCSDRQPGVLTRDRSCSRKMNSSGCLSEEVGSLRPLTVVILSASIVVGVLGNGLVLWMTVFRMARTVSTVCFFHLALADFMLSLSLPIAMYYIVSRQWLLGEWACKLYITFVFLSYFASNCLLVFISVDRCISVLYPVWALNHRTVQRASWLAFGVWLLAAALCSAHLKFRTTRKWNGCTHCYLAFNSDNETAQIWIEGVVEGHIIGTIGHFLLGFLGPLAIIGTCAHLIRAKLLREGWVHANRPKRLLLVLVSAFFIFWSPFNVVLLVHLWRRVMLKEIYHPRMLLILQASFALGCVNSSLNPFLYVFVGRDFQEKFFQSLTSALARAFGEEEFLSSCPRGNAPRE
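Step 1: seed CHO-K1 GPR32 beta-arrestin cells, 2,500/well, overnight at 37 °C. Step 2: add compounds, 90 min at 37 °C. Step 3: detection reagent, 1 h ambient, then luminescence.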
OvCa metastasis – Primary qHTS assay for Inhibitors of ovarian cancer metastasis using an organotypic tumor microenvironment (TME) model; Potency, µM (highest dose often 45.8 µM), without a hit: at the top dose activity change, negative = inhibition, most hits filed as inhibitors; AID 1963576, 2024; hit rate 0.1% among 46,000; SKOV3ip1-GFP adhesion/invasion on 3D omental model, fluorescence;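 note: potency is the fitted concentration of half-maximal effect; plate controls were DMSO wells for no effect and tomatine positive control wells for full effect; nearly all actives have a fitted effect of over 65% in size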
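A 3D layer of primary human omental fibroblasts, mesothelial cells, fibronectin and collagen I, grown 48 hr, received SKOV3ip1-GFP cells in serum-free medium plus compounds at 0.36-46 umol/L. After 2 hr RT and 16 hr 37 C, fixed adherent GFP cells were counted; normalized to DMSO and tomatine.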
NTMT1 inhibitor – Primary qHTS for Inhibitors of N-terminal methyltransferase 1 (NTMT1): MTaseGlo Assay. N-terminal Xaa-Pro-Lys N-methyltransferase 1 (Homo sapiens), Q9BV86. NTMT1 MTase-Glo SAH luminescence, purified enzyme. Potency, µM (titrated, usually from 114 µM), without a hit: at the top dose activity change, negative = inhibition, most hits filed as inhibitors. hit rate 2.5% among 59,000. AID 1645870, 2021;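 note: potency is the fitted concentration of half-maximal effect; plate controls were DMSO vehicle for no effect and no enzyme for full effect; nearly all actives have a fitted effect of over 65% in size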
NNMT counter – Counterscreen qHTS for Inhibitors of N-terminal methyltransferase 1 (NTMT1): NNMT MTaseGlo assay | shares compounds with NTMT1 inhibitor | NNMT MTase-Glo luminescence, SAH detection | Potency, µM (highest dose often 57.1 µM), for inactives: at the top dose activity, negative = inhibition, most hits filed as inhibitors | hit rate 10% among 120 | AID 1645878, 2021
The depositor's hits bear a star; ! = not active in a repeat; [ ] = remark or other dose. Unless noted, calls come from the whole dose curve; as a rule, active = well fitted curve in the direction sought with a large enough effect; inconclusive = small, poorly fitted or top-dose-only effect, or another doubt; inactive = no such curve, though single readings can be large; an effect the other way counts as inactive or inconclusive.

What do the screens show for `COc1ccc(CCNCc2ccc(OC)c3ccccc23)cc1`?
FH mod: 2.6%; NTMT1 inhibitor: -1.9%[57.5 µM]

Results for Oc1ccc([C@H]2CNCc3c2ccc(O)c3O)cc1O ?
FH mod: 30.9µM*; GPR32 ag: -6.2; NTMT1 inhibitor: 2.82µM*

Results for CC(N)[C@H](O)c1ccc(O)c(O)c1 (stereo partly drawn) ?
FH mod: -35.0%[53.3 µM]; GPR32 ag: 3.5

Results for C[C@H](N)[C@H](O)c1ccc(O)c(O)c1 ?
FH mod: -15.4%[53.3 µM]; GPR32 ag: 6.7; NTMT1 inhibitor: 20µM*

How did CN(C)C(=S)SSC(=S)N(C)C do in these assays?
FH mod: -3.4%[53.3 µM]; GPR32 ag: -2.1; NTMT1 inhibitor: 7.94µM*

What do the screens show for `CCN1CCN(C(=O)Cc2ccc(Nc3ncc(F)c(Nc4ccc(C(=O)Nc5ccccc5Cl)cc4)n3)cc2)CC1`?
FH mod: inconclusive; OvCa metastasis: inconclusive; NTMT1 inhibitor: -16.0%

What do the screens show for `CCCCCCCCCC(CC)c1ccc(S(=O)(=O)O)cc1` (stereo not drawn)?
FH mod: inconclusive; GPR32 ag: 101.1*; NTMT1 inhibitor: 10µM*

What do the screens show for `C[C@H]1CCC[C@H](O)CCC/C=C/c2cc(O)cc(O)c2C(=O)O1`?
FH mod: -12.4%; NTMT1 inhibitor: 1.41µM*; NNMT counter: 3.55µM*

How did CC(C)(C)CC(C)(C)c1ccc(O)cc1 do in these assays?
FH mod: inconclusive; GPR32 ag: 116.4*!; NTMT1 inhibitor: inconclusive

What do the screens show for `C[C@@H]1O[C@@H](O[C@H]2C[C@@H](O)[C@]3(CO)[C@H]4[C@H](O)C[C@]5(C)[C@@H](C6=CC(=O)OC6)CC[C@]5(O)[C@@H]4CC[C@]3(O)C2)[C@H](O)[C@H](O)[C@H]1O`?
FH mod: 6.0%[53.3 µM]; GPR32 ag: 65.2*!; OvCa metastasis: -28.5%; NTMT1 inhibitor: 9.9%

What do the screens show for `Cc1cc(SCc2sc(-c3ccc(C(F)(F)F)c(F)c3)nc2C)ccc1OCC(=O)O`?
FH mod: inconclusive; OvCa metastasis: 5.7%; NTMT1 inhibitor: 70.8µM*!

How did CC(C)(C)OC(=O)NC1[C@H]2CNC[C@@H]12 (stereo partly drawn) do in these assays?
FH mod: -0.8%[53.3 µM]

Results for N#Cc1cc2c(nc1SCC(=O)Nc1cccc(C(F)(F)F)c1)C1CCN2CC1 ?
FH mod: 1.3%; GPR32 ag: 63.5*; OvCa metastasis: inactive; NTMT1 inhibitor: -4.7%

What do the screens show for `C/C=C(\C)C(=O)OC1CC2C(C)(C)OC(=O)CC(OC(C)=O)C2(C)C2CC(OC(=O)C(C)C)C3(C)C(c4ccoc4)CC4OC43C12C` (stereo not drawn)?
FH mod: 3.2%[20.6 µM]; NTMT1 inhibitor: 14.5%[12.6 µM]

Compound activity: PubChem, National Center for Advancing Translational Sciences (NCATS)
